# Measured values taken from PMC7862700, “An all-to-all approach to the identification of sequence-specific readers for epigenetic DNA modifications on cytosine”.
# Experiments:
# Test in all cases: DAPPL (digital affinity profiling via proximity ligation, sequencing); 10 mM Tris-HCl pH 7.5, 50 mM NaCl, 1 mM DTT, 4% glycerol, room temperature, 30 min; GST-TFs on glutathione beads, 16-mer random dsDNA library, 0.1% formaldehyde crosslink after washing; high values mean tight binding
# FLI1 = target: T1, FLI1 (Homo sapiens, UniProt Q01543 1-452); settings: protein: recombinant; tags: N-terminal GST; dsDNA, one strand shown
# T1 sequence: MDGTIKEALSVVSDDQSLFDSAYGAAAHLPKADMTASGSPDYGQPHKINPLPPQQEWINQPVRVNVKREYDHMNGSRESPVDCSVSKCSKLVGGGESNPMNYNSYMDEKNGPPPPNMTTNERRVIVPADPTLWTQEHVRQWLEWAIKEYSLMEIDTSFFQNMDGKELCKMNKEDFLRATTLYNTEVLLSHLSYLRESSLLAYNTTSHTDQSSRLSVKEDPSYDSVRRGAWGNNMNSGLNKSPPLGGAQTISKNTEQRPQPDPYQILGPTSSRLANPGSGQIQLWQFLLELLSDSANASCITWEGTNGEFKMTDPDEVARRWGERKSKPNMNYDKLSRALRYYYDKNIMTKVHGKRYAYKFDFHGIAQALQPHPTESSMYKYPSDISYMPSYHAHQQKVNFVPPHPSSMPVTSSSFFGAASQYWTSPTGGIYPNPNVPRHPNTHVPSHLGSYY
# How it was run: (§1)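 GST fusions of human transcription factors were expressed in yeast and captured with glutathione beads. Once given DNA barcodes and pooled alongside a tag-only sample, they were incubated for 30 min at room temperature with 200 nmole of a random double-stranded 16-mer DNA library in Tris/NaCl/DTT/glycerol buffer, then washed, crosslinked (0.1% formaldehyde), proximity-ligated, PCR-amplified and sequenced on an Illumina NextSeq500. The binding signal of each hexamer is its read frequency for a factor divided by its frequency for the tag-only sample.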
# ELK1 = target: T2, ELK1 (Homo sapiens, UniProt P19419 1-428); settings: protein: recombinant; tags: N-terminal GST; dsDNA, one strand shown
# T2 sequence: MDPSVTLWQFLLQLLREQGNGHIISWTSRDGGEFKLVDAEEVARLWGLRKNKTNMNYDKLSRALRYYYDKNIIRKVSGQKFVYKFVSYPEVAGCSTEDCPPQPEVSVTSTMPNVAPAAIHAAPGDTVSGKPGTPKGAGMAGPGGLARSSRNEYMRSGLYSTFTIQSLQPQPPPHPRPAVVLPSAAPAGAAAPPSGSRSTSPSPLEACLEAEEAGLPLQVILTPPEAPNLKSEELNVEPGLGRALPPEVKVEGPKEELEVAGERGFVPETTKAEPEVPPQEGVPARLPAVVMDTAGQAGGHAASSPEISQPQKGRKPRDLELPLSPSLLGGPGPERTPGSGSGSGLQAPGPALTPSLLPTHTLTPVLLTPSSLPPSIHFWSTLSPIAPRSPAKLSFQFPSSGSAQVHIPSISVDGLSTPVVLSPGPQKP
# How it was run: as §1
# GABPA = target: T3, GABPA (Homo sapiens, UniProt Q06546 1-454); settings: protein: recombinant; tags: N-terminal GST; dsDNA, one strand shown
# T3 sequence: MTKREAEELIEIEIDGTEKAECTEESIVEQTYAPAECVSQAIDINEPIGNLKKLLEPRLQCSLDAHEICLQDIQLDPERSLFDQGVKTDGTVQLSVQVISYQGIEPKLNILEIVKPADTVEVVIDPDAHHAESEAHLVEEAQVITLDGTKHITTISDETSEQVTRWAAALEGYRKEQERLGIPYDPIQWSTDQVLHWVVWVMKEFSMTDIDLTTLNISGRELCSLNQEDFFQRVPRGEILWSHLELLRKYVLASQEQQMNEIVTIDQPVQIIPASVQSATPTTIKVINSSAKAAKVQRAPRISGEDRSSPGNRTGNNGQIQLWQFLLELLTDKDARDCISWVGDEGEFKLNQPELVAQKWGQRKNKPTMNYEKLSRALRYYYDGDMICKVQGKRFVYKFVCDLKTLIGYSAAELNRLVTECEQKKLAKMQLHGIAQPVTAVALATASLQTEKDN
# How it was run: as §1
# ERG = target: T4, ERG (Homo sapiens, UniProt P11308 1-479); settings: protein: recombinant; tags: N-terminal GST; dsDNA, one strand shown
# T4 sequence: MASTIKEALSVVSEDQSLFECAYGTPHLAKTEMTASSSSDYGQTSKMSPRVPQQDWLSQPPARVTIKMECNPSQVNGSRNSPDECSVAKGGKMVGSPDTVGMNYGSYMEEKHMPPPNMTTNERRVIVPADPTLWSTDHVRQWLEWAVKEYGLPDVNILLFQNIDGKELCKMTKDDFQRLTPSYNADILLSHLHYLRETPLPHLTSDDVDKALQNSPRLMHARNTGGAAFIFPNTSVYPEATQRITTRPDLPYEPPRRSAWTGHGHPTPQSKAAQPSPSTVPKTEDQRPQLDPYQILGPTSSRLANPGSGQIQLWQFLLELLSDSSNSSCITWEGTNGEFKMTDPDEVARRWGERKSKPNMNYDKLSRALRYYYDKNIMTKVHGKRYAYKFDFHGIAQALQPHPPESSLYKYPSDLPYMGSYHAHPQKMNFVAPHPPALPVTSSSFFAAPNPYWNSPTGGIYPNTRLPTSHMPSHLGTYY
# How it was run: as §1
# ELF1 = ELF1 (Homo sapiens, UniProt P32519 1-619); settings: protein: recombinant; tags: N-terminal GST; dsDNA, one strand shown
# ELF1, sequence (P32519 whole entry): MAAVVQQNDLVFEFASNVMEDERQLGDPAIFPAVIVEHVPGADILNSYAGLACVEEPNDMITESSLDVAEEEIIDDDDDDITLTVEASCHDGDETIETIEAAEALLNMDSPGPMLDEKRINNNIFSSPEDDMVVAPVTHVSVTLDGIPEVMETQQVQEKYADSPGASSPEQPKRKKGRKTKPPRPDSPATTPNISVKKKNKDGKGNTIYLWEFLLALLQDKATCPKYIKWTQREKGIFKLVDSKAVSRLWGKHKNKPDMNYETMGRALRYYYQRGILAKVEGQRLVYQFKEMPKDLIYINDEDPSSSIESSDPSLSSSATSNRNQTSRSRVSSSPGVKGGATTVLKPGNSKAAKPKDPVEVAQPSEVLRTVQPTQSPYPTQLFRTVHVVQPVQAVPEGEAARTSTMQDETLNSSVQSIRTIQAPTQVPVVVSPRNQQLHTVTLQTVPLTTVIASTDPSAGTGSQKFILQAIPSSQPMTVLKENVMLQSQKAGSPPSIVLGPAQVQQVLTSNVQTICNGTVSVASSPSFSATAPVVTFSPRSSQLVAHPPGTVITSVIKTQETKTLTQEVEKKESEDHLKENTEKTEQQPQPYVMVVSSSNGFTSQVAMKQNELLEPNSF
# How it was run: as §1
# EHF = target: T5, EHF (Homo sapiens, UniProt Q9NZC4 1-300); settings: protein: recombinant; tags: N-terminal GST; dsDNA, one strand shown
# T5 sequence: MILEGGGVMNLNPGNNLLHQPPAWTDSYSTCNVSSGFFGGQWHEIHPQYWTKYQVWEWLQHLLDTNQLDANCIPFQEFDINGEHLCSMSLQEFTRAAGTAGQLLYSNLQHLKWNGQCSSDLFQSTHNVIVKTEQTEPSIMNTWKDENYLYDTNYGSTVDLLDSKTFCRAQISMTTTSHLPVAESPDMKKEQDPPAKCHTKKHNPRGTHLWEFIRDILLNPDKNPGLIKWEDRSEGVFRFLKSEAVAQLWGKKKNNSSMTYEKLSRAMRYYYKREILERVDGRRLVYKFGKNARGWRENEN
# How it was run: as §1
# SPI1 = SPI1 (Homo sapiens, UniProt P17947 1-270); settings: protein: recombinant; tags: N-terminal GST; dsDNA, one strand shown
# How it was run: as §1
# SPIB = SPIB (Homo sapiens, UniProt Q01892 1-262); settings: protein: recombinant; tags: N-terminal GST; dsDNA, one strand shown
# SPIB, sequence (Q01892 whole entry): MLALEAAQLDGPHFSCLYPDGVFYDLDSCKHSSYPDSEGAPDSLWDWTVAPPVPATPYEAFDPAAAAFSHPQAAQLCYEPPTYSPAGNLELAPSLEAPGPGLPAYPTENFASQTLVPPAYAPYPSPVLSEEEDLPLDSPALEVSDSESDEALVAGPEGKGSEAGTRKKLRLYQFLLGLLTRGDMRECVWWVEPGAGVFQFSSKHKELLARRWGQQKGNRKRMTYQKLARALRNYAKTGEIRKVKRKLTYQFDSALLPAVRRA
# How it was run: as §1
# ELK3 = target: T6, ELK3 (Homo sapiens, UniProt P41970 1-407); settings: protein: recombinant; tags: N-terminal GST; dsDNA, one strand shown
# T6 sequence: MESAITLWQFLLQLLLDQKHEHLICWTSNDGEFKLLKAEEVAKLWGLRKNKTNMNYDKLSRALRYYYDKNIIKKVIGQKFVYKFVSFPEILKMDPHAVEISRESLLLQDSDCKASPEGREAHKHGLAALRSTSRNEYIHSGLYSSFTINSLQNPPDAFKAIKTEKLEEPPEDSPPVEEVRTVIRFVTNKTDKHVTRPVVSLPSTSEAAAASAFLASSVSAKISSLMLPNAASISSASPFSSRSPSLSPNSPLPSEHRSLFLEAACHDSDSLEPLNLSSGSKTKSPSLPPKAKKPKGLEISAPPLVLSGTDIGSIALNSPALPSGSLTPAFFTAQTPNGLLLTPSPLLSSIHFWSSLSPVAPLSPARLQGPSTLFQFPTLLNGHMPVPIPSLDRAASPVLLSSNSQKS
# How it was run: as §1
# FEV = target: T7, FEV (Homo sapiens, UniProt Q99581 1-238); settings: protein: recombinant; tags: N-terminal GST; dsDNA, one strand shown
# T7 sequence: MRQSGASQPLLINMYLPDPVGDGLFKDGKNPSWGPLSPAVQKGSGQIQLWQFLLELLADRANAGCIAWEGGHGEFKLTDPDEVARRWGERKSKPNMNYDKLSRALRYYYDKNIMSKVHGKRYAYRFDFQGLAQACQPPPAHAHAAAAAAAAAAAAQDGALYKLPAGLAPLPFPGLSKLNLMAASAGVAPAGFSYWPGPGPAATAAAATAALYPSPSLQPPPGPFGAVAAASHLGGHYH
# How it was run: as §1
# ETV5 = ETV5 (Homo sapiens, UniProt P41161 1-510); settings: protein: recombinant; tags: N-terminal GST; dsDNA, one strand shown
# ETV5, sequence (P41161 whole entry): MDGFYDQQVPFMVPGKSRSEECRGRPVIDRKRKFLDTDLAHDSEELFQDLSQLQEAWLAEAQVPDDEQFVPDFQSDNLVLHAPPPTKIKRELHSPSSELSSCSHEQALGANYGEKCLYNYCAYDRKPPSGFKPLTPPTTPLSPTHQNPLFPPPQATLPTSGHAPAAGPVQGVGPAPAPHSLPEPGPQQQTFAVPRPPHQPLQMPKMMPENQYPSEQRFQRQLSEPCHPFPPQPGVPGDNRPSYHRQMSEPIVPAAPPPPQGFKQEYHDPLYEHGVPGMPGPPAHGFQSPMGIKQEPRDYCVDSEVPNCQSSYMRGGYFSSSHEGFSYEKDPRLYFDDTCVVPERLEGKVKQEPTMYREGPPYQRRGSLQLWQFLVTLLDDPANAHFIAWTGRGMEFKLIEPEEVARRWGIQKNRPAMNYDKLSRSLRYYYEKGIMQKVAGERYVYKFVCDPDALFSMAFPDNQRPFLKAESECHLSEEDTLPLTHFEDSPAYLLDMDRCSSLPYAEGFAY
# How it was run: as §1
# HSF1 = HSF1 (Homo sapiens, UniProt Q00613 1-529); settings: protein: recombinant; tags: N-terminal GST; chain copies: 3; dsDNA, one strand shown
# HSF1, sequence (Q00613 whole entry): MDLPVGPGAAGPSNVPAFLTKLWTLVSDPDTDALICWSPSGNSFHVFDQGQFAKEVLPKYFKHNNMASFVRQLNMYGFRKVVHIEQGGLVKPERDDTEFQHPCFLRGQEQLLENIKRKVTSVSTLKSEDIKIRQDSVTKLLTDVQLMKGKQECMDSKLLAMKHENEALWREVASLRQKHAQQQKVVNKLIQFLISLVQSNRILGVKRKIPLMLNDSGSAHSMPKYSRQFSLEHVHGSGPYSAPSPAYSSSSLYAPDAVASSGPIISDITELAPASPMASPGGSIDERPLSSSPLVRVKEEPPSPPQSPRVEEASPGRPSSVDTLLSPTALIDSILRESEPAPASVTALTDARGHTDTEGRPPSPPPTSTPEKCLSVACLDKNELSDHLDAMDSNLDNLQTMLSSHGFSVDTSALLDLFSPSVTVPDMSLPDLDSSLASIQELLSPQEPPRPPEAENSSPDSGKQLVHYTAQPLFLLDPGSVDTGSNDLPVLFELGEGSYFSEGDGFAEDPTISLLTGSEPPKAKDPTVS
# How it was run: as §1
# SPIC = target: T8, SPIC (Homo sapiens, UniProt Q8N5J4 1-248); settings: protein: recombinant; tags: N-terminal GST; dsDNA, one strand shown
# T8 sequence: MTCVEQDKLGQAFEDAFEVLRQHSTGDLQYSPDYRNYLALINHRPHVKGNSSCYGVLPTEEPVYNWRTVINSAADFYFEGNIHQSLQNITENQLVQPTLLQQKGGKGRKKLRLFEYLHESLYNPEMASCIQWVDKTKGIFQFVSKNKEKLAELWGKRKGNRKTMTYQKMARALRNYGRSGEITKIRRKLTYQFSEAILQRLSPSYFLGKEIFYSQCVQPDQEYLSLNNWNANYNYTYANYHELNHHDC
# How it was run: as §1
# ELF4 = ELF4 (Homo sapiens, UniProt Q99607 1-663); settings: protein: recombinant; tags: N-terminal GST; dsDNA, one strand shown
# ELF4, sequence (Q99607 whole entry): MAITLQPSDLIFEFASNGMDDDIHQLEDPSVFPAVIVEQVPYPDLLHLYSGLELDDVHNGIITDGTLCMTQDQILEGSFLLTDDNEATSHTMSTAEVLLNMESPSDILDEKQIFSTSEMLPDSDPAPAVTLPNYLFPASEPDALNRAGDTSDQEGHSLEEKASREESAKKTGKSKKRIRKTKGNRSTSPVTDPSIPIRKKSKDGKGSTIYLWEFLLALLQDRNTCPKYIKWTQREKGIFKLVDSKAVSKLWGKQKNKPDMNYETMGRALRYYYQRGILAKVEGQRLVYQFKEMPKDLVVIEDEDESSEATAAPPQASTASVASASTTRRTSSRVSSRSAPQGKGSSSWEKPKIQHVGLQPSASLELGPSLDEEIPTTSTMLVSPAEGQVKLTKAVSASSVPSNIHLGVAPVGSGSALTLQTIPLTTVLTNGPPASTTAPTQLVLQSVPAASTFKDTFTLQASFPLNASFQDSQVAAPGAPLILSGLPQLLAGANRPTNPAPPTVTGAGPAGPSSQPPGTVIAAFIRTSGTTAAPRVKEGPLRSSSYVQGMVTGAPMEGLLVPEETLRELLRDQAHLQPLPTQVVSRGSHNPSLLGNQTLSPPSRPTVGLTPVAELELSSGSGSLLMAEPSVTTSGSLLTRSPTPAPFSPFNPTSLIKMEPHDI
# How it was run: as §1
# ELK4 = target: T9, ELK4 (Homo sapiens, UniProt P28324-2 1-405); settings: protein: recombinant; tags: N-terminal GST; dsDNA, one strand shown
# T9 sequence: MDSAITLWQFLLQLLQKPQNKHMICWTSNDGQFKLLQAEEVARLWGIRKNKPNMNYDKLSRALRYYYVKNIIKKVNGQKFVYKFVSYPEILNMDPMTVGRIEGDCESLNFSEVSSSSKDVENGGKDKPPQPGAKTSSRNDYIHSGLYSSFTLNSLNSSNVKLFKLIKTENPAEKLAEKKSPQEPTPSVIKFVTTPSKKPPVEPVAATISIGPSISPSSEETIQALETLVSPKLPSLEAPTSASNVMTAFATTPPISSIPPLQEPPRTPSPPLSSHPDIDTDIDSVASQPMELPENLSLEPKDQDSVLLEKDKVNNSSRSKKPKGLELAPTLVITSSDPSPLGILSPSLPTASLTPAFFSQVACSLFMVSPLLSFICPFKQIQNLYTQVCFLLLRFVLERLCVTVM
# How it was run: as §1
# ETV2 = target: T10, ETV2 (Homo sapiens, UniProt O00321 1-342); settings: protein: recombinant; tags: N-terminal GST; dsDNA, one strand shown
# T10 sequence: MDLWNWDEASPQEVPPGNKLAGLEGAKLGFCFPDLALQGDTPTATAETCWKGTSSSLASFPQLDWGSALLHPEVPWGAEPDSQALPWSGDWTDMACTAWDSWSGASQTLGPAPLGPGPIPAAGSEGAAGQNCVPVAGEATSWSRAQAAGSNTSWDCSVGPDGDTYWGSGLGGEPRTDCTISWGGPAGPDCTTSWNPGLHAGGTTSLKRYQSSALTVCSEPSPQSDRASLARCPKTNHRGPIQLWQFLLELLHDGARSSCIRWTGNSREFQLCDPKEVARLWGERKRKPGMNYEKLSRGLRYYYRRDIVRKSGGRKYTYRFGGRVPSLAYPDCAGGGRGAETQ
# How it was run: as §1
# ELF3 = target: T11, ELF3 (Homo sapiens, UniProt P78545 1-371); settings: protein: recombinant; tags: N-terminal GST; dsDNA, one strand shown
# T11 sequence: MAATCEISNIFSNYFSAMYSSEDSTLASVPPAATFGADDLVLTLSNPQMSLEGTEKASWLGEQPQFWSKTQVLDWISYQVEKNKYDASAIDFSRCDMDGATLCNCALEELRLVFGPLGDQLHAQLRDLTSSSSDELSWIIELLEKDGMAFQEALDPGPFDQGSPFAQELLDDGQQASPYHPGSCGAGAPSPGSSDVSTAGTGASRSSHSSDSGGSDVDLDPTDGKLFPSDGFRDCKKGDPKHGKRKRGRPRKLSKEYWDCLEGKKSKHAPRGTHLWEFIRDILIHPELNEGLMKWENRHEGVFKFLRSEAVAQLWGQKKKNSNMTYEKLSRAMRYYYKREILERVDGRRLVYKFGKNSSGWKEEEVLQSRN
# How it was run: as §1
# CRX = CRX (Homo sapiens, UniProt O43186 1-299); settings: protein: recombinant; tags: N-terminal GST; dsDNA, one strand shown
# CRX, sequence (O43186 whole entry): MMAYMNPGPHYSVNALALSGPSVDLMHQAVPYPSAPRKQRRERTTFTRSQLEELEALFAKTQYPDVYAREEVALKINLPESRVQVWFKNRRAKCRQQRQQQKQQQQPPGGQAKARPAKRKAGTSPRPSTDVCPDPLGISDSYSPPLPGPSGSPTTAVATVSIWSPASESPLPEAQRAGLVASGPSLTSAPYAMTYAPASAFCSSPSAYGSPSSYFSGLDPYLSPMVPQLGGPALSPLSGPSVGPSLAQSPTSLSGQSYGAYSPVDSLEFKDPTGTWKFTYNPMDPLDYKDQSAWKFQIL
# How it was run: as §1
# ETV1 = ETV1 (Homo sapiens, UniProt P50549 1-477); settings: protein: recombinant; tags: N-terminal GST; dsDNA, one strand shown
# ETV1, sequence (P50549 whole entry): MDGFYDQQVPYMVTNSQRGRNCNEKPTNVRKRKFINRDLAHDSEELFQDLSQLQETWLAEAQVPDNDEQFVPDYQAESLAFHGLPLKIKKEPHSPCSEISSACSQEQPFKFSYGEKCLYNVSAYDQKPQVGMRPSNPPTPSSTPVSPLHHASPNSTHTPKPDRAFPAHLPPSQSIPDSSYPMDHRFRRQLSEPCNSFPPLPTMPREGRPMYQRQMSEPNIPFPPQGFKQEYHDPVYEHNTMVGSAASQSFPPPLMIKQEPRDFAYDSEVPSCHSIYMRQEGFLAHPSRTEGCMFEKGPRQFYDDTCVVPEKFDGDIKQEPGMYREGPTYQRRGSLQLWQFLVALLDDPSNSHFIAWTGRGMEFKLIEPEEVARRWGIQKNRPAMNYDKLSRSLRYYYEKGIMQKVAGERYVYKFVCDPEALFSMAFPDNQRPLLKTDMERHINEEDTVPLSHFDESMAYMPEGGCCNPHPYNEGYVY
# How it was run: as §1
sequence,measurement,setting,value
ATAGTA,binding signal,FLI1,"1.12 fold enrichment (6-mer frequency, TF over GST control)"
same,binding signal,ELK1,"1.18 fold enrichment (6-mer frequency, TF over GST control)"
same,binding signal,GABPA,"1.19 fold enrichment (6-mer frequency, TF over GST control)"
same,binding signal,ERG,"1.15 fold enrichment (6-mer frequency, TF over GST control)"
same,binding signal,ELF1,"1.19 fold enrichment (6-mer frequency, TF over GST control)"
same,binding signal,EHF,"1.22 fold enrichment (6-mer frequency, TF over GST control)"
same,binding signal,SPI1,"1.06 fold enrichment (6-mer frequency, TF over GST control)"
same,binding signal,SPIB,"1.13 fold enrichment (6-mer frequency, TF over GST control)"
same,binding signal,ELK3,"1.12 fold enrichment (6-mer frequency, TF over GST control)"
same,binding signal,FEV,"1.16 fold enrichment (6-mer frequency, TF over GST control)"
same,binding signal,ETV5,"1.18 fold enrichment (6-mer frequency, TF over GST control)"
same,binding signal,HSF1,"1.16 fold enrichment (6-mer frequency, TF over GST control)"
same,binding signal,SPIC,"1.29 fold enrichment (6-mer frequency, TF over GST control)"
same,binding signal,ELF4,"1.16 fold enrichment (6-mer frequency, TF over GST control)"
same,binding signal,ELK4,"1.24 fold enrichment (6-mer frequency, TF over GST control)"
same,binding signal,ETV2,"1.34 fold enrichment (6-mer frequency, TF over GST control)"
same,binding signal,ELF3,"1.2 fold enrichment (6-mer frequency, TF over GST control)"
same,binding signal,CRX,"1.24 fold enrichment (6-mer frequency, TF over GST control)"
same,binding signal,ETV1,"1.13 fold enrichment (6-mer frequency, TF over GST control)"
